Our source for the inhibition values is ChEMBL document CHEMBL1961873, “Compounds: GSK PKIS; Assays: Nanosyn kinase panel” (2012).

Experiment [1] concerns the target Mitogen-activated protein kinase 3 (Homo sapiens) (UniProt P27361). Particulars: at 1 µM.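 Also: values are mean percent inhibition of MAPK3.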
The target in experiment [2] is SRSF protein kinase 3 (Homo sapiens) (UniProt Q9UPE1). The conditions noted are these: at 0.1 µM.
Experiment [3] has the same target. Particulars: at 1 µM.
Experiment [4] deals with Mitogen-activated protein kinase 14 (Homo sapiens) (UniProt Q16539). Particulars: at 0.1 µM.
Sequence of Mitogen-activated protein kinase 14 (Homo sapiens) (Q16539 whole entry): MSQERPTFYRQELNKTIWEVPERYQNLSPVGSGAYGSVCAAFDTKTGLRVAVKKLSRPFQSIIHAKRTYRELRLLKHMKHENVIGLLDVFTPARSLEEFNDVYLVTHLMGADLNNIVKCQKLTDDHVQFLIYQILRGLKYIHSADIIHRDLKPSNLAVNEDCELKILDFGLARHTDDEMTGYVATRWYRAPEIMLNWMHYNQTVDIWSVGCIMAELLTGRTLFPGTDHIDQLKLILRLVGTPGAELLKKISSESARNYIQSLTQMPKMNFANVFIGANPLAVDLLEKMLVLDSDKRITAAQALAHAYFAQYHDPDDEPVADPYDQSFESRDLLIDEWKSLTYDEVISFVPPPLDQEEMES
For experiment [5] the target is unchanged. The conditions noted are these: at 1 µM.
The target in experiment [6] is Mitogen-activated protein kinase 11 (Homo sapiens) (UniProt Q15759). The conditions noted are these: at 0.1 µM.
Sequence of Mitogen-activated protein kinase 11 (Homo sapiens) (Q15759 whole entry): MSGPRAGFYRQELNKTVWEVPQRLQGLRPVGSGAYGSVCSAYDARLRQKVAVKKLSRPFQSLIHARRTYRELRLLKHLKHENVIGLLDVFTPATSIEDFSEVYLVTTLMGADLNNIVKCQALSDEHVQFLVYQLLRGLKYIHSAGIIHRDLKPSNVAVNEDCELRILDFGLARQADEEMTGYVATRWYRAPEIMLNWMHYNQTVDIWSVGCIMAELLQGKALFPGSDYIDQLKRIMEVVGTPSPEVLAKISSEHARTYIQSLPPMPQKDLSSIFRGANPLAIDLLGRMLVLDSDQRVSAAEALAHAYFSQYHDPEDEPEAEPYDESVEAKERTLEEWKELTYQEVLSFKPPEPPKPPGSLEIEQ
For experiment [7] the target is unchanged. Particulars: at 1 µM.
For experiment [8], the target named is T1, Mitogen-activated protein kinase 13 (Homo sapiens) (UniProt O15264).
T1 sequence (whole entry): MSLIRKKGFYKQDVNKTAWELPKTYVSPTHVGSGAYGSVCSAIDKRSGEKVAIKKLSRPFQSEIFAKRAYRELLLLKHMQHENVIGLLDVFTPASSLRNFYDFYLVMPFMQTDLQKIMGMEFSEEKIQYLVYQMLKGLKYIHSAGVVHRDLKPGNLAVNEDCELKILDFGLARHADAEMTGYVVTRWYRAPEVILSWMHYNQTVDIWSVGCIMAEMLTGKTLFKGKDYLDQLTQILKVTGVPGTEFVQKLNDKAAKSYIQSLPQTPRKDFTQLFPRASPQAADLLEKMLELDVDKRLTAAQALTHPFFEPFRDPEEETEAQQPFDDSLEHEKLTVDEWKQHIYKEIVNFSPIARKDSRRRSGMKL
Particulars: at 0.1 µM.

The target of experiment [9] is T1, Mitogen-activated protein kinase 13 (Homo sapiens). Particulars: at 1 µM.
For experiment [10], the target named is T2, Mitogen-activated protein kinase 12 (Homo sapiens) (UniProt P53778).
T2 sequence (whole entry): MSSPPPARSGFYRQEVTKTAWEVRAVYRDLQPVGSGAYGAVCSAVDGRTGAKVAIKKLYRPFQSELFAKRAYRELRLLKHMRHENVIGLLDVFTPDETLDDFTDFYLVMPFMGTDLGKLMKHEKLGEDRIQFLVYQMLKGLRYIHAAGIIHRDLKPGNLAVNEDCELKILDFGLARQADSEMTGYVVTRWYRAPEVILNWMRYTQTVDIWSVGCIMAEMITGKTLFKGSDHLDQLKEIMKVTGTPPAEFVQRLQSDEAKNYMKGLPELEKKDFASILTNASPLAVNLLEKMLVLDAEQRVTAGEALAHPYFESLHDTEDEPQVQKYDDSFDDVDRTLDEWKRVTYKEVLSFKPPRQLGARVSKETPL
Particulars: at 0.1 µM.

Experiment [11] concerns the target T2, Mitogen-activated protein kinase 12 (Homo sapiens). The conditions noted are these: at 1 µM.
The target in experiment [12] is SRSF protein kinase 1 (Homo sapiens) (UniProt Q96SB4). Particulars: at 0.1 µM.
Sequence of SRSF protein kinase 1 (Homo sapiens) (Q96SB4 whole entry): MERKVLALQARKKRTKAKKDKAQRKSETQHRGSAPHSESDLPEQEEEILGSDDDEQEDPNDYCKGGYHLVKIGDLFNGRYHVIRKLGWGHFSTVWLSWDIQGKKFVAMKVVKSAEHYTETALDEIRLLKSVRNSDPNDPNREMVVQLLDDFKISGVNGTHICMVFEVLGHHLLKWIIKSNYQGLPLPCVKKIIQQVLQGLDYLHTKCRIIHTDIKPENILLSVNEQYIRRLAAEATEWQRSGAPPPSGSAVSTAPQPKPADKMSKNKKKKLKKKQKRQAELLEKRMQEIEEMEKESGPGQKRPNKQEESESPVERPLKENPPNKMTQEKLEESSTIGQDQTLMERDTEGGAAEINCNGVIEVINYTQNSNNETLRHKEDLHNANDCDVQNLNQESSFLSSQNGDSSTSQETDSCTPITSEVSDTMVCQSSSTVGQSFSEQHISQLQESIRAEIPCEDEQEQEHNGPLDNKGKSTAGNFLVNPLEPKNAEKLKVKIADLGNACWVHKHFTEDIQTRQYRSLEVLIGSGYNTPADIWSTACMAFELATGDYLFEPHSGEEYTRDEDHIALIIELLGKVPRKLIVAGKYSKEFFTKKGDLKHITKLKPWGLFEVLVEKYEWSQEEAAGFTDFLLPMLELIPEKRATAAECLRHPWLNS
The target is the same in experiment [13]. The conditions noted are these: at 1 µM.
The target of experiment [14] is Phosphatidylinositol 4,5-bisphosphate 3-kinase catalytic subunit alpha isoform (Homo sapiens) (UniProt P42336). The conditions noted are these: at 0.1 µM.
Sequence of Phosphatidylinositol 4,5-bisphosphate 3-kinase catalytic subunit alpha isoform (Homo sapiens) (P42336 whole entry, canonical isoform): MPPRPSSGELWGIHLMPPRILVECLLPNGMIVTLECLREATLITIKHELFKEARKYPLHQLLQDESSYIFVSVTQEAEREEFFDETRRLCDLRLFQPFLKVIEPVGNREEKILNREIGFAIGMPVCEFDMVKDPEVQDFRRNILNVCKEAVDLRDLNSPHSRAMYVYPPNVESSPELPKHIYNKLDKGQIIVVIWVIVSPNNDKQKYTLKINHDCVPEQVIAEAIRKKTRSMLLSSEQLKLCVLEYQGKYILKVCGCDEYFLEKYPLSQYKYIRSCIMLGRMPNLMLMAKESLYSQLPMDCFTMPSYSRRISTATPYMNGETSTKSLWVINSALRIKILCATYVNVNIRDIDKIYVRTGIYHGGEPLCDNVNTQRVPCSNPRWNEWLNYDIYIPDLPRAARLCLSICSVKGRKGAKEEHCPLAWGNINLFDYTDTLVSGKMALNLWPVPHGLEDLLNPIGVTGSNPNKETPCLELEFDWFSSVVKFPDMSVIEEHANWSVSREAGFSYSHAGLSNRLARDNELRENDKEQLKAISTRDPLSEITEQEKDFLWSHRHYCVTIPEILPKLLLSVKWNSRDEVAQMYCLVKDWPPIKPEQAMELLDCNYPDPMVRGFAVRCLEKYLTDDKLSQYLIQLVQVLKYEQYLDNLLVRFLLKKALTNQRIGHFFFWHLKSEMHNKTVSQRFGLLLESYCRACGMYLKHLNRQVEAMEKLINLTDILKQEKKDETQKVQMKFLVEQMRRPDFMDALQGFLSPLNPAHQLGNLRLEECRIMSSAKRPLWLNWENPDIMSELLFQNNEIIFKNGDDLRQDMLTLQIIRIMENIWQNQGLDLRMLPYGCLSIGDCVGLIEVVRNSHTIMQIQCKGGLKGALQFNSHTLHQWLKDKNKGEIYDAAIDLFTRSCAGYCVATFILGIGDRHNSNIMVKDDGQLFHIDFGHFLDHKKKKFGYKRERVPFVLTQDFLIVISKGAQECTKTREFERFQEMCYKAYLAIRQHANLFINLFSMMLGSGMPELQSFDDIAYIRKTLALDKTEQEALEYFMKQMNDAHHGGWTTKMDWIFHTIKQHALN
Experiment [15] has the same target. Particulars: at 1 µM.
Experiment [16] deals with T3, Phosphatidylinositol 4,5-bisphosphate 3-kinase catalytic subunit delta isoform (Homo sapiens) (UniProt O00329).
T3 sequence (whole entry): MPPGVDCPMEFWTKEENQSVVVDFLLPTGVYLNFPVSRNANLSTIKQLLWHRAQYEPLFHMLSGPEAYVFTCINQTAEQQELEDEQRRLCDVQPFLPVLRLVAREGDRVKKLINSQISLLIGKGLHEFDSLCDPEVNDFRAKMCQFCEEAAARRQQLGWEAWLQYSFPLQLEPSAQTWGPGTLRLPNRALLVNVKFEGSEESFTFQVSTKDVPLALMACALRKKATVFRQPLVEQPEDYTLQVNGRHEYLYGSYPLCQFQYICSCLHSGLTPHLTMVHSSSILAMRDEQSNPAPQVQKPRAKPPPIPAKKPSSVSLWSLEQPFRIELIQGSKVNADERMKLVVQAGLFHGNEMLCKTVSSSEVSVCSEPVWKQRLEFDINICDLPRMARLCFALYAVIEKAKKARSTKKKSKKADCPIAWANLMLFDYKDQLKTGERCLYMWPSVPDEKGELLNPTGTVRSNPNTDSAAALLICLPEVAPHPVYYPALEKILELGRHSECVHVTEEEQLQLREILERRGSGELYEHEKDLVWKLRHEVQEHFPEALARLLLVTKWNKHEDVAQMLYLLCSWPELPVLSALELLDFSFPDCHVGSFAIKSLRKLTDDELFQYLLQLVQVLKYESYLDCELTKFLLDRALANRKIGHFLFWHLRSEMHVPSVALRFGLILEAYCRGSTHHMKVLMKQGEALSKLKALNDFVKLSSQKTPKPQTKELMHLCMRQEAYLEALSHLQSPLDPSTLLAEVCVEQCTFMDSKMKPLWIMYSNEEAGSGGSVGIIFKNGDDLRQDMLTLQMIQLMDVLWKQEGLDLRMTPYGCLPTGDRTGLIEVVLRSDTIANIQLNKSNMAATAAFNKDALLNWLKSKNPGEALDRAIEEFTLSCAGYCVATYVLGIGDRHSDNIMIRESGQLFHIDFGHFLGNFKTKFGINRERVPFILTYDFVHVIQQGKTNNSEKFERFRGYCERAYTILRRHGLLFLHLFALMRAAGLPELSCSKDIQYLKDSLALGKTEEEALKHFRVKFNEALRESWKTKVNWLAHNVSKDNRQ
The conditions noted are these: at 0.1 µM.

Experiment [17] has as its target T3, Phosphatidylinositol 4,5-bisphosphate 3-kinase catalytic subunit delta isoform (Homo sapiens). The conditions noted are these: at 1 µM.
The target of experiment [18] is Phosphatidylinositol 4-kinase beta (Homo sapiens) (UniProt Q9UBF8). Particulars: at 0.1 µM.
Sequence of Phosphatidylinositol 4-kinase beta (Homo sapiens) (Q9UBF8 2-816 limits assumed): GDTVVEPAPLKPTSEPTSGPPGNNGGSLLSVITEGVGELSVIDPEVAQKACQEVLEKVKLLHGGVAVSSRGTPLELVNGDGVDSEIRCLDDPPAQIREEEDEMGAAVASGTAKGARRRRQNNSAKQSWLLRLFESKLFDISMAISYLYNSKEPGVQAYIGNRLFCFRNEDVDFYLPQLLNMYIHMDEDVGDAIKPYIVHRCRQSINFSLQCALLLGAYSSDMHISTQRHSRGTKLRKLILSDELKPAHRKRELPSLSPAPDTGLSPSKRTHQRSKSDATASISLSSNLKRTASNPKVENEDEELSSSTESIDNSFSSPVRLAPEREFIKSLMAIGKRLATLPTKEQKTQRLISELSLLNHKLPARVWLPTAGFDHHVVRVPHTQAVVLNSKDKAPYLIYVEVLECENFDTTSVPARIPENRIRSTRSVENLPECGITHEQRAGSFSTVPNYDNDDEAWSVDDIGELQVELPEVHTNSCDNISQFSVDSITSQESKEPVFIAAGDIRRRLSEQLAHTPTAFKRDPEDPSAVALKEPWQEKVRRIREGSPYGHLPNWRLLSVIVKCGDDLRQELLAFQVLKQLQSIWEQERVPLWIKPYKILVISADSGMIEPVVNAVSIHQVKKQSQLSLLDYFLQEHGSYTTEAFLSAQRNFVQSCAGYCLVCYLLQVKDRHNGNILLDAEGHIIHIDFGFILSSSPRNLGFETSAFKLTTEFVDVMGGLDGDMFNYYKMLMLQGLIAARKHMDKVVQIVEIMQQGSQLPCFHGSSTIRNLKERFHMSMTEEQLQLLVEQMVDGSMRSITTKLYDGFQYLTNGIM
Experiment [19] shares this target. The conditions noted are these: at 1 µM.
Experiment [20] concerns the target Sphingosine kinase 1 (Homo sapiens) (UniProt Q9NYA1). The conditions noted are these: at 0.1 µM.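 Also: mean percent inhibition of SPHK1 activity, measured within the GSK PKIS screening panel.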

Sequence of Mitogen-activated protein kinase 3 (Homo sapiens) (P27361 whole entry): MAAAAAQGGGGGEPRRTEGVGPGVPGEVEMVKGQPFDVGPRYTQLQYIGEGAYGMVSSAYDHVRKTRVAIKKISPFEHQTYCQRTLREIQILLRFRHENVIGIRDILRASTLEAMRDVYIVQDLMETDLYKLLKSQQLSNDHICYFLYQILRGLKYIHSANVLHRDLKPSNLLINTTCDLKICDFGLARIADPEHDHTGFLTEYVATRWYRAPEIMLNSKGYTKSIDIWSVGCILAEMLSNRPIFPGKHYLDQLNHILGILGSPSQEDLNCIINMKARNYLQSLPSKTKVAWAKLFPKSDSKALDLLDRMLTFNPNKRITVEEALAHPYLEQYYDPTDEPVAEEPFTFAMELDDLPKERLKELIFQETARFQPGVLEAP
Sequence of SRSF protein kinase 3 (Homo sapiens) (Q9UPE1 whole entry): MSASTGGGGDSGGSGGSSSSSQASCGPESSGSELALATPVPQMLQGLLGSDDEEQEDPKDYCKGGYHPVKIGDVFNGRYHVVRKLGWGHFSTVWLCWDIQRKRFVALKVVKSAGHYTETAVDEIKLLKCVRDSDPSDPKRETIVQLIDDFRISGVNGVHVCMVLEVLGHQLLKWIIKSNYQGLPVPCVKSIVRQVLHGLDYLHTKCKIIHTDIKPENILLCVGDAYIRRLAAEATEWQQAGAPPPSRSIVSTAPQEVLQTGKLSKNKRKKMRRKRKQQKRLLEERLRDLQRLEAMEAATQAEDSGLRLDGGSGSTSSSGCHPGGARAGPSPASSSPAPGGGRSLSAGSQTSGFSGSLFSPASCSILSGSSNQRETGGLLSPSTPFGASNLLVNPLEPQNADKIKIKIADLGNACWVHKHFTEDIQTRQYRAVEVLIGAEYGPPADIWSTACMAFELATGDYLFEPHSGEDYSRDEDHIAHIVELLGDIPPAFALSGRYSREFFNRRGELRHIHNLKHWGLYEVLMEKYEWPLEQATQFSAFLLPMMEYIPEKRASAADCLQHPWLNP
Sequence of Sphingosine kinase 1 (Homo sapiens) (Q9NYA1 whole entry): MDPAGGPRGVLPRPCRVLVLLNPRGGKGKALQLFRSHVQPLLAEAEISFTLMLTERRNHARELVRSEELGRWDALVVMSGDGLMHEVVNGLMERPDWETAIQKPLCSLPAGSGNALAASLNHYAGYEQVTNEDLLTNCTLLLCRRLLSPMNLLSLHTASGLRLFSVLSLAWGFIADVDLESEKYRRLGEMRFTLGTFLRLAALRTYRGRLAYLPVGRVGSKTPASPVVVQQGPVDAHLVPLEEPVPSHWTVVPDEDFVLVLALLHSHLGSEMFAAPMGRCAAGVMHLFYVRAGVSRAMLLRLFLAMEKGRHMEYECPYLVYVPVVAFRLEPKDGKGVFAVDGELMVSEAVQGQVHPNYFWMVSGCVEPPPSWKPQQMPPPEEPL

For `COc1cc2ncn(-c3cc(O[C@H](C)c4ccccc4Cl)c(C(N)=O)s3)c2cc1OC`, the inhibition (in general, the drop in the measured response relative to a control, in per cent) in [1] is 4.54%; in experiment [2], -0.2%; in [3], 8.42%; in experiment [4], 5.73%; in experiment [5], 6.35%; in experiment [6], 3.71%. Moreover, the inhibition in [7] came out at 4.9%; in [8] it was 2.38%; in experiment [9], 3.77%; in experiment [10], 2.99%; in experiment [11] it was 3.72%; in [12], 0.35%. Moreover, the inhibition in experiment [13] was 7.77%; in experiment [14], 7.21%; in experiment [15] it was 36.1%; in experiment [16], 13.6%; in [17], 59.9%; in experiment [18], 2.43%. Besides, the figures for the inhibition in experiment [19] and in experiment [20] were -0.59% and 1.83%, respectively.
For `COc1ccc(-c2nn3ncccc3c2-c2ccnc(Nc3ccc(Cl)c(C(F)(F)F)c3)n2)cc1`, the inhibition in experiment [1] was 4.01%; in [2] it was -2.03%; in experiment [3], -0.79%; in experiment [4] it was 4.58%; in experiment [5] it was 36.1%; in [6], 2.93%. Further, the inhibition in experiment [7] is 16.8%; in [8], 0.64%; in experiment [9], 1.01%; in [10], 1.67%; in experiment [11], 0.36%; in [12], -1.95%. Moreover, the inhibition in experiment [13] was -0.38%; in experiment [14] it was 1%; in [15] it was 10.4%; in experiment [16], -0.59%; in experiment [17] it was 2.57%; in experiment [18] it was -1.86%. For the same compound, the inhibition in experiment [19] came to 0.08%; in [20] it was 19.3%.
As to `COc1ccc2cc(-c3c(-c4ccncc4)nc(-c4ccc([S+](C)[O-])cc4)n3C)ccc2c1` (stereo not given), the inhibition is 0.18% in experiment [1]; -1.39% in [2]; -1.03% in experiment [3]; 1.72% in experiment [4]; 8.34% in experiment [5]; 3.87% in [6]. The inhibition in [7] is 7.24%; in experiment [8] it was -1.65%; in experiment [9], 3.19%; in [10], 2.2%; in [11], 2.03%; in experiment [12], -3.09%. The inhibition in [13] is -4.71%; in [14], 2.81%; in experiment [15] it was 3.47%; in [16], 6.86%; in [17] it was 3.16%; in [18] it was -2.02%. Also, the inhibition in [19] was -2.26%; in experiment [20], 0.08%.
`O=C1NC(=O)C(c2ccc(Cl)cc2)=C1Nc1ccc(Cl)c(C(=O)O)c1`: the inhibition in experiment [1] is 0%; in experiment [2], 0.85%; in [3], 1.51%; in experiment [4], 0.32%; in [5], -0.58%; in experiment [6], -1.36%. In addition, the inhibition in experiment [7] was -1.39%; in experiment [8], -5.51%; in experiment [9] it was -3.8%; in [10], -2.36%; in experiment [11] it was -2.21%; in experiment [12], 1.64%. For the same compound, the inhibition in experiment [13] was 3.21%; in experiment [14] it was 1.09%; in experiment [15] it was 2.23%; in [16], 3.38%; in experiment [17], 2.76%; in experiment [18], -1.72%. The inhibition in [19] was -4.96%; in experiment [20] it was -1.27%.
As for `CCn1c(-c2nonc2N)nc2ccncc21`, the inhibition is 1.29% in [1]; -2.05% in experiment [2]; -2.78% in experiment [3]; 2.59% in experiment [4]; 3.78% in experiment [5]; 2.84% in experiment [6]. Moreover, the inhibition in experiment [7] is 2.34%; in [8], 0.59%; in experiment [9], 0.17%; in experiment [10] it was 2.32%; in experiment [11], 1.43%; in experiment [12] it was -3.78%. Moreover, the inhibition is -6.35% in experiment [13]; 0.03% in experiment [14]; 1.86% in experiment [15]; 2.2% in [16]; 2.13% in experiment [17]; 4.46% in experiment [18]. In addition, the inhibition in experiment [19] was -4.32%; in experiment [20], -1.27%.
In the case of `COc1ccc(-c2ccncc2)cc1C(N)=O`, the inhibition in experiment [1] was 5.57%; in experiment [2], 0.64%; in experiment [3] it was -1.37%; in experiment [4], 7.77%; in experiment [5], 9.51%; in [6] it was -0.28%. The inhibition in experiment [7] was 5.04%; in experiment [8], 5.1%; in experiment [9] it was 6.16%; in [10] it was 4.29%; in experiment [11], 5.57%; in experiment [12] it was -3.43%. The inhibition was -2.49% in experiment [13]; 5.07% in experiment [14]; 4.31% in [15]; 2.29% in experiment [16]; 3.83% in experiment [17]; -1.68% in [18]. Further, the figures for the inhibition in [19] and in [20] were 4.03% and 1.01%, respectively.
